# In PMC7862700, “An all-to-all approach to the identification of sequence-specific readers for epigenetic DNA modifications on cytosine”:
# Columns and labels:
# Experiment in all cases: DAPPL (digital affinity profiling via proximity ligation, sequencing); 10 mM Tris-HCl pH 7.5, 50 mM NaCl, 1 mM DTT, 4% glycerol, room temperature, 30 min; GST-TFs on glutathione beads, 16-mer random dsDNA library, 0.1% formaldehyde crosslink after washing; high values mean tight binding
# [1] = biological target: T1, FLI1 (Homo sapiens, UniProt Q01543 1-452); conditions: protein: recombinant; tags: N-terminal GST; dsDNA, one strand shown
# T1 sequence: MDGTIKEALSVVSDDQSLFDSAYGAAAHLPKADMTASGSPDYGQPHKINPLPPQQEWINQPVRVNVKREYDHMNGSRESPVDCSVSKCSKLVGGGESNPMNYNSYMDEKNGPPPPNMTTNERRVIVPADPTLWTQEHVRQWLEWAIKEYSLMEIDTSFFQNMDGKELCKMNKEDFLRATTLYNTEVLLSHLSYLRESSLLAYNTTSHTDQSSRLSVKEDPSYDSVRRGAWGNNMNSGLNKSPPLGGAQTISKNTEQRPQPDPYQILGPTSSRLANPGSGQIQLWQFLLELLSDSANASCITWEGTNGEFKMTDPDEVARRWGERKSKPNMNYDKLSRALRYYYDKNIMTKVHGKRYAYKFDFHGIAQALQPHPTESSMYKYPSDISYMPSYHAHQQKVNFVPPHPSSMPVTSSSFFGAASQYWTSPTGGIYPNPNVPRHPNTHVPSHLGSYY
# Summary of the method: (§1)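 In yeast, human transcription factors were expressed with a GST fusion, then pulled down on glutathione beads and given DNA barcodes. Pooled with a tag-only sample, they were exposed to 200 nmole of a 16-mer random double-stranded DNA library (Tris/NaCl/DTT/glycerol buffer, room temperature, 30 min), washed, crosslinked with 0.1% formaldehyde, proximity-ligated using BsaI/T4 ligase for 1 h at 37 °C, PCR-amplified and read on an Illumina NextSeq500. Each hexamer's frequency of reads for a factor, divided by the matching frequency for the tag-only sample, gives the binding signal.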
# [2] = biological target: T2, ELK1 (Homo sapiens, UniProt P19419 1-428); conditions: protein: recombinant; tags: N-terminal GST; dsDNA, one strand shown
# T2 sequence: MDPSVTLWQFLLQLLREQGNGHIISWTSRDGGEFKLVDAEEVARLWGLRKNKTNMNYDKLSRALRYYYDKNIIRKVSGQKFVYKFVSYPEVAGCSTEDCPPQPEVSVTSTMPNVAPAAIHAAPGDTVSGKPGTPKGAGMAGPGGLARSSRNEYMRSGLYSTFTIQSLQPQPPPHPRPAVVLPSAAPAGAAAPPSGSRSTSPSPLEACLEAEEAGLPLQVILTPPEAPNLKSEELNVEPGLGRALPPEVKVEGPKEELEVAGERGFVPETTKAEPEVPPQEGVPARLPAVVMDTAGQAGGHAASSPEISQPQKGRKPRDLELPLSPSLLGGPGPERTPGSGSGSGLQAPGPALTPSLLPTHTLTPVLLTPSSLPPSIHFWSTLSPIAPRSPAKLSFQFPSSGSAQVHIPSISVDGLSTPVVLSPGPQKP
# Summary of the method: as §1
# [3] = biological target: T3, GABPA (Homo sapiens, UniProt Q06546 1-454); conditions: protein: recombinant; tags: N-terminal GST; dsDNA, one strand shown
# T3 sequence: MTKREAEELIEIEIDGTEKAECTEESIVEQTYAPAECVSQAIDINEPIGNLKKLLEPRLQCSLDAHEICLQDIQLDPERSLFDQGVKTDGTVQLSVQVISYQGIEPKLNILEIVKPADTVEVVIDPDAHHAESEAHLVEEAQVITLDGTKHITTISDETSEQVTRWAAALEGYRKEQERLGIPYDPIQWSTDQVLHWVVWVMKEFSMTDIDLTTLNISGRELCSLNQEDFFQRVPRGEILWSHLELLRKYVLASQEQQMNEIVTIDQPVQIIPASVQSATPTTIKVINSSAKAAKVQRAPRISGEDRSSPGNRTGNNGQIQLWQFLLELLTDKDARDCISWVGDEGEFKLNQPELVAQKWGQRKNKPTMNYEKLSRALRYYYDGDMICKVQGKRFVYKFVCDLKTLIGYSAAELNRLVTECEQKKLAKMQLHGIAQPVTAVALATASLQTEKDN
# Summary of the method: as §1
# [4] = biological target: T4, ERG (Homo sapiens, UniProt P11308 1-479); conditions: protein: recombinant; tags: N-terminal GST; dsDNA, one strand shown
# T4 sequence: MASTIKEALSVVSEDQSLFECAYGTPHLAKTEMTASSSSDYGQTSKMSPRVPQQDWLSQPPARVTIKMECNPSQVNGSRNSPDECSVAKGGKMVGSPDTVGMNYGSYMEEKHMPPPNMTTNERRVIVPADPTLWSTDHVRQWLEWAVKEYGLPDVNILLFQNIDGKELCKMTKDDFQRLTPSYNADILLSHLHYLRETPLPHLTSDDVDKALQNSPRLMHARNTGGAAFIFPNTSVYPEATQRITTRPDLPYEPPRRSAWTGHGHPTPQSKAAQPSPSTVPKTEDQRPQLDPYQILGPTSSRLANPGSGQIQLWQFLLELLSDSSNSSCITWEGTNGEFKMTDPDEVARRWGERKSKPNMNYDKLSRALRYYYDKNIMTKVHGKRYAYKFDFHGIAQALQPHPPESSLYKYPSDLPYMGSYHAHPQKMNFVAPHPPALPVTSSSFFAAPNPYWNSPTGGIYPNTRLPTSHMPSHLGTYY
# Summary of the method: as §1
# [5] = biological target: ELF1 (Homo sapiens, UniProt P32519 1-619); conditions: protein: recombinant; tags: N-terminal GST; dsDNA, one strand shown
# Sequence of ELF1 (P32519 whole entry): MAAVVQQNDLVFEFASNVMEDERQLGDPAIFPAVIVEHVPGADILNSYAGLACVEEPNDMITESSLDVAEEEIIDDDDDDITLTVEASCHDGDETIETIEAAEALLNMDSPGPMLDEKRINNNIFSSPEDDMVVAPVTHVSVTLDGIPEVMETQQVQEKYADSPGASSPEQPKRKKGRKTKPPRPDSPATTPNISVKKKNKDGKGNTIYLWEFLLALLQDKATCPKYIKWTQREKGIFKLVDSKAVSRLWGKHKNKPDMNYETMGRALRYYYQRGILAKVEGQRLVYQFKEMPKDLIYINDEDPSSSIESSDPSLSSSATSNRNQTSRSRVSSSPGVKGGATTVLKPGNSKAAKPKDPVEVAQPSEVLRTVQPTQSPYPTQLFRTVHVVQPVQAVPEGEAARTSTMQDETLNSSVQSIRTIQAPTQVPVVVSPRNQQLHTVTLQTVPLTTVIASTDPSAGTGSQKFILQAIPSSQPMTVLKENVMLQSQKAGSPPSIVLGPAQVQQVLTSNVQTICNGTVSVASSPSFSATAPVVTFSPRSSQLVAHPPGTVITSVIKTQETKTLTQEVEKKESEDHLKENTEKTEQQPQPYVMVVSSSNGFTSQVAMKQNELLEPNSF
# Summary of the method: as §1
# [6] = biological target: T5, EHF (Homo sapiens, UniProt Q9NZC4 1-300); conditions: protein: recombinant; tags: N-terminal GST; dsDNA, one strand shown
# T5 sequence: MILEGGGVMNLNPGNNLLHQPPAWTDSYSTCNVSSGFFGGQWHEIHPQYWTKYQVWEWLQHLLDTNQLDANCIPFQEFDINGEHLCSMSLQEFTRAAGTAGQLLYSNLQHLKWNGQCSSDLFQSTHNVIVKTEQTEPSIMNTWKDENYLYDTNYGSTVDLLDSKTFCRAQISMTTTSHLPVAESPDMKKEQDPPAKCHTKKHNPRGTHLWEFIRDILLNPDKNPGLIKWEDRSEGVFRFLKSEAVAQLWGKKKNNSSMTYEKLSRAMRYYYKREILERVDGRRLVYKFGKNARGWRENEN
# Summary of the method: as §1
# [7] = biological target: SPI1 (Homo sapiens, UniProt P17947 1-270); conditions: protein: recombinant; tags: N-terminal GST; dsDNA, one strand shown
# Summary of the method: as §1
# [8] = biological target: SPIB (Homo sapiens, UniProt Q01892 1-262); conditions: protein: recombinant; tags: N-terminal GST; dsDNA, one strand shown
# Sequence of SPIB (Q01892 whole entry): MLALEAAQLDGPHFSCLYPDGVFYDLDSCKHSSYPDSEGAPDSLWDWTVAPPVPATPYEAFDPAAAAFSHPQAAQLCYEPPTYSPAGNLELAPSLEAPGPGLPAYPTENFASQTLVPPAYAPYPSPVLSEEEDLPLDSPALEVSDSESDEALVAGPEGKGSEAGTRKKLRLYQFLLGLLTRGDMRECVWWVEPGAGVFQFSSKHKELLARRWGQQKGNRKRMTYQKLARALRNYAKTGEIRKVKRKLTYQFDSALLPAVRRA
# Summary of the method: as §1
# [9] = biological target: T6, ELK3 (Homo sapiens, UniProt P41970 1-407); conditions: protein: recombinant; tags: N-terminal GST; dsDNA, one strand shown
# T6 sequence: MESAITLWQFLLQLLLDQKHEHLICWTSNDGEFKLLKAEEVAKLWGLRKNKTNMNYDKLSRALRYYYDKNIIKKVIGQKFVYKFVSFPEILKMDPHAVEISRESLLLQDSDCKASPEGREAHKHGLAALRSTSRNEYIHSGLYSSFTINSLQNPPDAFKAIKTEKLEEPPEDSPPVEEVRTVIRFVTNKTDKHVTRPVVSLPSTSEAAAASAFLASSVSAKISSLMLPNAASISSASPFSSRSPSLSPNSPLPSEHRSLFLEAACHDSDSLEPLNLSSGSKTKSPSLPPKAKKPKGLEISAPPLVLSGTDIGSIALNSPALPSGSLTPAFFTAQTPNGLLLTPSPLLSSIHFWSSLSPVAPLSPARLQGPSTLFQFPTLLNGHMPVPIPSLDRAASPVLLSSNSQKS
# Summary of the method: as §1
# [10] = biological target: T7, FEV (Homo sapiens, UniProt Q99581 1-238); conditions: protein: recombinant; tags: N-terminal GST; dsDNA, one strand shown
# T7 sequence: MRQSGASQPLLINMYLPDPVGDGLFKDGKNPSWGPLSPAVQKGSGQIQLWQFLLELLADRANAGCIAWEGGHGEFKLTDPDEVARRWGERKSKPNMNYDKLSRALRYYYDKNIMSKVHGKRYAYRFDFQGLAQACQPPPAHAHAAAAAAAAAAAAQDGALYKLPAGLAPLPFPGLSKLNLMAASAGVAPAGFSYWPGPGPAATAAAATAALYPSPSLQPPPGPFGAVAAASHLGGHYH
# Summary of the method: as §1
# [11] = biological target: ETV5 (Homo sapiens, UniProt P41161 1-510); conditions: protein: recombinant; tags: N-terminal GST; dsDNA, one strand shown
# Sequence of ETV5 (P41161 whole entry): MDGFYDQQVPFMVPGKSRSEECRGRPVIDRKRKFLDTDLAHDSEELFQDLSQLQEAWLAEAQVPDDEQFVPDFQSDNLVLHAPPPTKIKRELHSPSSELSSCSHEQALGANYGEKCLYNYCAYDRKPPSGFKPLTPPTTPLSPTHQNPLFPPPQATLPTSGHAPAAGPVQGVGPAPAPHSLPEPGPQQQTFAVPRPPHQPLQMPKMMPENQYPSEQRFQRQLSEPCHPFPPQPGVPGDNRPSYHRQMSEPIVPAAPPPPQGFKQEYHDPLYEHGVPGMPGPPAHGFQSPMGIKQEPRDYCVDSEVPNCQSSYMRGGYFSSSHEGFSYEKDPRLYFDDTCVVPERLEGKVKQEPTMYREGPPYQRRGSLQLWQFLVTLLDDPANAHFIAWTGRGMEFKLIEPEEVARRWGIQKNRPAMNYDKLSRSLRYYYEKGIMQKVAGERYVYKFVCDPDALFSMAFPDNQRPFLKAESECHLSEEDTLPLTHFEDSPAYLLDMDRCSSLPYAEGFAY
# Summary of the method: as §1
# [12] = biological target: HSF1 (Homo sapiens, UniProt Q00613 1-529); conditions: protein: recombinant; tags: N-terminal GST; chain copies: 3; dsDNA, one strand shown
# Sequence of HSF1 (Q00613 whole entry): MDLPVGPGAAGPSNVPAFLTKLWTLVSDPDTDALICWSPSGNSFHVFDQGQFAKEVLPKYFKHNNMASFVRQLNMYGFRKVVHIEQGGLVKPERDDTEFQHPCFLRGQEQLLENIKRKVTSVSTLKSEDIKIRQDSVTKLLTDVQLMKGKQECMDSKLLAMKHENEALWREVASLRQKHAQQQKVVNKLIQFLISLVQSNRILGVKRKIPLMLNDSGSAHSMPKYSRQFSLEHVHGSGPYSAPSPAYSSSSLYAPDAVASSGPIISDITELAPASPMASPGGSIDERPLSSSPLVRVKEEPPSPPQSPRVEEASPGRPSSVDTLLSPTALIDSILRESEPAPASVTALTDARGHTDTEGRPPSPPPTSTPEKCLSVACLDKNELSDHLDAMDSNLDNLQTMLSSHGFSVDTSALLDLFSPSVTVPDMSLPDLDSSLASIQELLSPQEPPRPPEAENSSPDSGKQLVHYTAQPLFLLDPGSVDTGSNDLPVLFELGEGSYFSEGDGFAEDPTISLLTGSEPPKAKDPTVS
# Summary of the method: as §1
# [13] = biological target: T8, SPIC (Homo sapiens, UniProt Q8N5J4 1-248); conditions: protein: recombinant; tags: N-terminal GST; dsDNA, one strand shown
# T8 sequence: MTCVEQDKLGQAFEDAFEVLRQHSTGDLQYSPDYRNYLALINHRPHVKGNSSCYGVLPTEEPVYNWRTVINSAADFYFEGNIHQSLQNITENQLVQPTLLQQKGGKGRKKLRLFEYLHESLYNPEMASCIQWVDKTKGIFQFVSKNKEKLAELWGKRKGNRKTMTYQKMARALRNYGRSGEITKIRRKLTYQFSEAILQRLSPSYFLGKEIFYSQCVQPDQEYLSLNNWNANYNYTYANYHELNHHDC
# Summary of the method: as §1
# [14] = biological target: ELF4 (Homo sapiens, UniProt Q99607 1-663); conditions: protein: recombinant; tags: N-terminal GST; dsDNA, one strand shown
# Sequence of ELF4 (Q99607 whole entry): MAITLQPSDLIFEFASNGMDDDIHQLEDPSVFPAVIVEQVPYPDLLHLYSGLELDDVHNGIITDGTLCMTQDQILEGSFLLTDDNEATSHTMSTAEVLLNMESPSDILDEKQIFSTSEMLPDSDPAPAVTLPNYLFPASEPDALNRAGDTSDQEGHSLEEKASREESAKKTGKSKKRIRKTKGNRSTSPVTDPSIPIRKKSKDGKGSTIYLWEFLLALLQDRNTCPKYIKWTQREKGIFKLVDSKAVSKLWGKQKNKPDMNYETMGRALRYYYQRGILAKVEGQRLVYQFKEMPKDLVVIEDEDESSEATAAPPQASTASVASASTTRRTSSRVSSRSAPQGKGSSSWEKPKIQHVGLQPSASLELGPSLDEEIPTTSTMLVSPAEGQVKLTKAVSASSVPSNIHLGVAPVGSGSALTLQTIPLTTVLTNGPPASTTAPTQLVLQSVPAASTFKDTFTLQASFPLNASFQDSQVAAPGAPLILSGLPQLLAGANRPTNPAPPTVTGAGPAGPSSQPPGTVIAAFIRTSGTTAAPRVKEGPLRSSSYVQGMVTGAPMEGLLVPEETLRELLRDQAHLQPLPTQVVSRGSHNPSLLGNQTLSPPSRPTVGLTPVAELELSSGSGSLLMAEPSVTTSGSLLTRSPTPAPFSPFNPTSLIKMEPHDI
# Summary of the method: as §1
# [15] = biological target: T9, ELK4 (Homo sapiens, UniProt P28324-2 1-405); conditions: protein: recombinant; tags: N-terminal GST; dsDNA, one strand shown
# T9 sequence: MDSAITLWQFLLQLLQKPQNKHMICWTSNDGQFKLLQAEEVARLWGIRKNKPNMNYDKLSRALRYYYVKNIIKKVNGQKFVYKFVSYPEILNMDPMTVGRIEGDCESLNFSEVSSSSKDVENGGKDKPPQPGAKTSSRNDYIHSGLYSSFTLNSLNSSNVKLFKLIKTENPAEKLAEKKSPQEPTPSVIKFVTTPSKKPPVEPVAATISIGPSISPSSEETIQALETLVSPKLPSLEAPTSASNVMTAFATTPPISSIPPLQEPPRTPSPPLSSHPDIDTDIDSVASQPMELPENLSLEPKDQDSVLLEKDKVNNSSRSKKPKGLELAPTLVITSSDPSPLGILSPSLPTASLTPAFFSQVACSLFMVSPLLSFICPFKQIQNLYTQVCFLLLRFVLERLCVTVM
# Summary of the method: as §1
# [16] = biological target: T10, ETV2 (Homo sapiens, UniProt O00321 1-342); conditions: protein: recombinant; tags: N-terminal GST; dsDNA, one strand shown
# T10 sequence: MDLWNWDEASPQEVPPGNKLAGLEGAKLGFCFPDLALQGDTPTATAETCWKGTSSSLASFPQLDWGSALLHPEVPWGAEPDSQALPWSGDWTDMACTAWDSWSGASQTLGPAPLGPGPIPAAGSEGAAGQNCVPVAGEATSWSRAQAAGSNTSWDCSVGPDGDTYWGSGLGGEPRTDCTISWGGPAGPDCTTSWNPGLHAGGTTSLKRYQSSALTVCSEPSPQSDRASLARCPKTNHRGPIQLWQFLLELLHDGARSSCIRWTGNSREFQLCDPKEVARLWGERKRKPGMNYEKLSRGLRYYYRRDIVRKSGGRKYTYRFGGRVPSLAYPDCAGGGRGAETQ
# Summary of the method: as §1
# [17] = biological target: T11, ELF3 (Homo sapiens, UniProt P78545 1-371); conditions: protein: recombinant; tags: N-terminal GST; dsDNA, one strand shown
# T11 sequence: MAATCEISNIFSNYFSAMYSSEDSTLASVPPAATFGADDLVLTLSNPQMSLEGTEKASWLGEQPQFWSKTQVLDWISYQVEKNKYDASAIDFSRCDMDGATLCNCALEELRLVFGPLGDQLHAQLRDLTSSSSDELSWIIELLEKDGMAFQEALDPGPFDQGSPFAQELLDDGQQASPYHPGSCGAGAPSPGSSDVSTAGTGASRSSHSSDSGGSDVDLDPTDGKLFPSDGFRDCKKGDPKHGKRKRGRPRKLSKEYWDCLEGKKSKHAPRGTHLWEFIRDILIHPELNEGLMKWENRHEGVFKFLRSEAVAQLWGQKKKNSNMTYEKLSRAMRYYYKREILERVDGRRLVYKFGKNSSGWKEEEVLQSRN
# Summary of the method: as §1
# [18] = biological target: CRX (Homo sapiens, UniProt O43186 1-299); conditions: protein: recombinant; tags: N-terminal GST; dsDNA, one strand shown
# Sequence of CRX (O43186 whole entry): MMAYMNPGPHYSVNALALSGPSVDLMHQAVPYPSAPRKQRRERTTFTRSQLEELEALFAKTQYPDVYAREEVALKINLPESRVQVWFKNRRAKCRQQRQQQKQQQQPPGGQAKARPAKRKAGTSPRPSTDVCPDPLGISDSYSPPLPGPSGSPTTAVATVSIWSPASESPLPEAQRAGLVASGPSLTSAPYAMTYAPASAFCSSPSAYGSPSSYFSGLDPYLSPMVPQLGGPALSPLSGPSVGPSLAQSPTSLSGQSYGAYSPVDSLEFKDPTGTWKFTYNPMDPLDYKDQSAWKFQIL
# Summary of the method: as §1
# [19] = biological target: ETV1 (Homo sapiens, UniProt P50549 1-477); conditions: protein: recombinant; tags: N-terminal GST; dsDNA, one strand shown
# Sequence of ETV1 (P50549 whole entry): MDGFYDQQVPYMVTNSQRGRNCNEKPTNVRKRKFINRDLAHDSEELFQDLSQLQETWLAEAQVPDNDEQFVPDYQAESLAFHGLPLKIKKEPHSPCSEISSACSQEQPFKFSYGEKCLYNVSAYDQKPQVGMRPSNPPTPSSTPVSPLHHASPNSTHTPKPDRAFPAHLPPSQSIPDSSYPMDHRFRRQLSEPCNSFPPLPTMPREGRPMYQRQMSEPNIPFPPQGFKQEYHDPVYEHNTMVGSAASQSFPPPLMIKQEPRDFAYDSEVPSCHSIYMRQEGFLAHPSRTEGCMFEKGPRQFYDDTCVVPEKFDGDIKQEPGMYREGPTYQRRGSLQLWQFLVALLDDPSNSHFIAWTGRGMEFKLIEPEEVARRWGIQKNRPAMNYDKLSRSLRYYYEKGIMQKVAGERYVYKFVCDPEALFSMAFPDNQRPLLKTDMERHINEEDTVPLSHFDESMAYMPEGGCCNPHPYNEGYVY
# Summary of the method: as §1
sequence,measurement,setting,value
AATTTC,binding signal,[1],"1.65 fold enrichment (6-mer frequency, TF over GST control)"
same,binding signal,[2],"1.59 fold enrichment (6-mer frequency, TF over GST control)"
same,binding signal,[3],"1.75 fold enrichment (6-mer frequency, TF over GST control)"
same,binding signal,[4],"1.94 fold enrichment (6-mer frequency, TF over GST control)"
same,binding signal,[5],"1.6 fold enrichment (6-mer frequency, TF over GST control)"
same,binding signal,[6],"1.77 fold enrichment (6-mer frequency, TF over GST control)"
same,binding signal,[7],"1.47 fold enrichment (6-mer frequency, TF over GST control)"
same,binding signal,[8],"1.85 fold enrichment (6-mer frequency, TF over GST control)"
same,binding signal,[9],"1.79 fold enrichment (6-mer frequency, TF over GST control)"
same,binding signal,[10],"1.93 fold enrichment (6-mer frequency, TF over GST control)"
same,binding signal,[11],"1.8 fold enrichment (6-mer frequency, TF over GST control)"
same,binding signal,[12],"1.89 fold enrichment (6-mer frequency, TF over GST control)"
same,binding signal,[13],"1.59 fold enrichment (6-mer frequency, TF over GST control)"
same,binding signal,[14],"1.61 fold enrichment (6-mer frequency, TF over GST control)"
same,binding signal,[15],"1.6 fold enrichment (6-mer frequency, TF over GST control)"
same,binding signal,[16],"1.88 fold enrichment (6-mer frequency, TF over GST control)"
same,binding signal,[17],"1.75 fold enrichment (6-mer frequency, TF over GST control)"
same,binding signal,[18],"1.49 fold enrichment (6-mer frequency, TF over GST control)"
same,binding signal,[19],"1.79 fold enrichment (6-mer frequency, TF over GST control)"
